The term inhibition denotes the change of the read-out against control, counted positive when it falls.

“And” between values parts separate entries of the source, which are not always exact repeats. Equal values may be shown once. A number with no mark means an inactive call. No rule for the calls is given here.

For the first assay, the system named is Botulinum neurotoxin type F light chain protease (Clostridium botulinum). Put plainly: Botulinum neurotoxin type F light chain protease inhibition, multiplex microsphere flow cytometry, validation set (AID 588459). The note with it: multiplex microsphere protease substrate cleavage assay, at 10 µM, stronger effect = higher value. (In general: In flow cytometry, cells or beads pass a laser one at a time.)
For `COCC1CCCN(Cc2cn[nH]c2-c2cc3ccccc3o2)C1` (stereo not drawn), the inhibition is -0.1%.

Regarding `O=C(c1ccc(O)cc1)c1ccc(O)cc1O`, the inhibition is -0.9%.

Consider `O=C(/C=C/Sc1ccccc1)c1ccccc1`, for which the inhibition is -0.5%.

Turning to `CC1(C)c2ccccc2N2CC(=O)NC21/C=C/c1ccco1` (stereo not drawn), the inhibition is 3.2%.

`COC(=O)c1ccc(NC(=O)C23CCC(C)(C(=O)O2)C3(C)C)cc1` (stereo not drawn): the inhibition was 0.4%.

For the compound `CC(=O)C1=C(Nc2ccc(C)cc2)CC(C)(O)C(C(C)=O)C1c1ccco1` (stereo not drawn), the inhibition was 1%.

With `CCOc1ccc(C(=O)Nc2ccc(N3CCN(C(C)=O)CC3)cc2)cc1[N+](=O)[O-]`, the inhibition is 1.6%.

On to `CC12CN3CC(C)(CN(C1)C3c1ccc(Cl)cc1Cl)C2=O` (stereo not drawn), for which the inhibition is -0.6%.

Regarding `COc1cc(C)nc(-n2nc(C)cc2OC)n1`, the inhibition was 0.2%.

`Cc1ccc(C(=O)NC(=S)NCCCN2CCOCC2)cc1`: the inhibition was 3.6%.

For `Cc1ccccc1N1C(N)=NC(N)=NC1(C)C`, the inhibition is -1.5%.

Consider `COC(=O)c1ccc(-c2ncc(-c3cccc4ccccc34)o2)cc1`, for which the inhibition was -1.4%.

For `COc1cccc(=O)c2c(C)n(CC(=O)c3ccccc3)c(C)c12`, the inhibition was -4.4%.

For `CCc1ccc(/C=C2\SC(=S)N(CCC(=O)N3CCN(C)CC3)C2=O)cc1`, the inhibition was 4.9%.

As to `Cc1cc(C(C)(C)C)c(O)c(C)c1CC1=NCCN1`, the inhibition was 0.7%.

Turning to `COc1ccc(-c2nc3c(=O)n(C)c(=O)[nH]c3n2CCc2ccccc2)cc1`, the inhibition was 1.2%.

`Cc1ccc2c(c1)C(O)(CC(=O)/C=C/C=C/c1ccccc1)C(=O)N2` (stereo not drawn): the inhibition was -1.2%.

As to `CCCCNc1cc(C(=O)O)cc(S(N)(=O)=O)c1Oc1ccccc1`, the inhibition was 2.6%.

Consider `CC(C)(C)C(=O)N1CCCC1C(=O)O` (stereo not drawn), for which the inhibition was -1%.

As to `CSCC[C@H](NC(=O)OC(C)(C)C)C(=O)N1CCC(C(=O)N[C@@H](C)C(=O)O)CC1`, the inhibition was -3.4%.

In the case of `CCN(CC)CCNC(=O)c1ccc(NC(C)=O)cc1`, the inhibition was 3.4% and 3.6%.

For `O=C(CCCC(=O)OCC1CCCO1)OCC1CCCO1` (stereo not drawn), the inhibition was 1.9%.

For `N#CCC(N)=C(C#N)C#N`, the inhibition was -6%.

Regarding `CC(C)(C)c1csc(N/N=C/c2cccnc2)n1`, the inhibition was -3.3%.

`O=C(NCc1ccc2c(c1)OCO2)c1ccc2c(c1)OCCO2`: the inhibition was 2%.

Turning to `O[C@H]1COC2C1OC[C@@H]2O` (stereo partly drawn), the inhibition is -2.3%.

Turning to `CN(C)[C@@H]1C(=O)C(C(N)=O)=C(O)[C@@]2(O)C(=O)C3=C(O)c4c(O)ccc(Cl)c4[C@@H](O)[C@H]3C[C@@H]12`, the inhibition was -5.8%.

For `CC1COc2c(N3CCN(C)CC3)c(F)cc3c(=O)c(C(=O)O)cn1c23` (stereo not drawn), the inhibition was -0.1%.

In the case of `NC(N)=NC(N)=Nc1ccc2ccccc2c1`, the inhibition was 3.6%.

In the case of `CC(C)(C)C(=O)NC(=S)NNC(=O)c1ccncc1`, the inhibition was 8.3%.

As to `COc1ccc(NC(=O)N2CCCCC2c2cccnc2)cc1` (stereo not drawn), the inhibition was 2.7%.

As for `Cc1ccc(C(=O)COC(=O)c2cccc(N3C(=O)c4c(C)nc5ccccc5c4C3=O)c2)cc1C`, the inhibition is -1.2%.

Regarding `CN(C)C(=O)CCCCCCCCC(=O)N(C)C`, the inhibition is -2.7%.

For `COc1ccc(CCNc2ncnc3c2[nH]c2cc(OC)c(OC)cc23)cc1OC`, the inhibition was -0.5%.

On to `NCc1ccccc1COc1ccccc1`, for which the inhibition is 2.3%.

As for `CCOc1ccc(C(NC(C)=O)c2ccc(OC)c(OC)c2)cc1` (stereo not drawn), the inhibition is -2.9%.

On to `COC(=O)C1=CN(Cc2cccs2)C=C(C(=O)OC)C1c1cccc(Cl)c1`, for which the inhibition was -4.5%.

`CCNCCC(CCC(C)C)c1ccc2c(c1)OCO2` (stereo not drawn): the inhibition is -3.1%.

As for `Cn1c(=O)[nH]c2nnc(-c3ccc(Cl)c(Cl)c3)nc2c1=O`, the inhibition is -0.1%.

In another assay the target is Botulinum neurotoxin type A (Clostridium botulinum) (UniProt P0DPI0). The assay is described as follows: BoNT/A light chain protease inhibitors, biochemical, multiplex microsphere flow cytometry, validation set (AID 588460). The note with it: at 10 µM, stronger effect = higher value.
Botulinum neurotoxin type A (Clostridium botulinum), sequence (P0DPI0 whole entry, looked up): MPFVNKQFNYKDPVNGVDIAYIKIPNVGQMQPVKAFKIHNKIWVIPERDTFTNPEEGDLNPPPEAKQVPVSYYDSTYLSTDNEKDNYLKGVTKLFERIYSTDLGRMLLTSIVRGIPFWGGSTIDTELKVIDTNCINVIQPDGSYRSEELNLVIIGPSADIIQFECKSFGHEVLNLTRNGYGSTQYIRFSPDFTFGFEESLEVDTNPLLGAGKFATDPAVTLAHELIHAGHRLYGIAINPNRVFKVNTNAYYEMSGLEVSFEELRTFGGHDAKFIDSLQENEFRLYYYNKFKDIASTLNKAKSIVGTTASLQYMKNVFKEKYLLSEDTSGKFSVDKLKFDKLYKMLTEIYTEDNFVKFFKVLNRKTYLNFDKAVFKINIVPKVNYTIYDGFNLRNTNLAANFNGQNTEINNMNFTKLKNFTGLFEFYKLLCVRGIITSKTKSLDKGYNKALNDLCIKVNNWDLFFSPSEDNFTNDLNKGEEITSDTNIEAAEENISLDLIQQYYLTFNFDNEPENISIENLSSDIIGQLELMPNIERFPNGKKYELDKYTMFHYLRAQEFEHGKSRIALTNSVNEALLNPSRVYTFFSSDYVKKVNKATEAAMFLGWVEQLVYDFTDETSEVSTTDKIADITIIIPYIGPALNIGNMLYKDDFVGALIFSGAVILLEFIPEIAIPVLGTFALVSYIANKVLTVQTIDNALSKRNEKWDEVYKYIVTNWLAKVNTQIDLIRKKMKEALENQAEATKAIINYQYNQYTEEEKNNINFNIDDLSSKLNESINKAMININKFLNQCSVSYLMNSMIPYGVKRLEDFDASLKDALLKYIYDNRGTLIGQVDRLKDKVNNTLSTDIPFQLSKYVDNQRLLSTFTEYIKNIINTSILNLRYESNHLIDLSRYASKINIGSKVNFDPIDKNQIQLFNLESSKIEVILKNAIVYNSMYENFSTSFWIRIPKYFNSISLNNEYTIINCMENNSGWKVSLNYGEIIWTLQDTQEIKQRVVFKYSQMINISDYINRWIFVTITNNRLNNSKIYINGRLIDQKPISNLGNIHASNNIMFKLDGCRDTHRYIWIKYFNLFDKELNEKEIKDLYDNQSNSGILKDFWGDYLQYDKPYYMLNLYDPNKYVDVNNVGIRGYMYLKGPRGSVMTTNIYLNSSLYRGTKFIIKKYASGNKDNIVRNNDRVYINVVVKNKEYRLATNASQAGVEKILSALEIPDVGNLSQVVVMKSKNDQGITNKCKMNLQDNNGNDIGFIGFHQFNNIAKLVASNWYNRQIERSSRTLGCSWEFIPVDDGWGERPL
As for `COCC1CCCN(Cc2cn[nH]c2-c2cc3ccccc3o2)C1` (stereo not drawn), the inhibition is -1.5%.

In the case of `O=C(c1ccc(O)cc1)c1ccc(O)cc1O`, the inhibition is 1.3%.

`O=C(/C=C/Sc1ccccc1)c1ccccc1`: the inhibition was -0.8%.

In the case of `CC1(C)c2ccccc2N2CC(=O)NC21/C=C/c1ccco1` (stereo not drawn), the inhibition was 0.5%.

Take `COC(=O)c1ccc(NC(=O)C23CCC(C)(C(=O)O2)C3(C)C)cc1` (stereo not drawn): the inhibition is -1.5%.

As to `CC(=O)C1=C(Nc2ccc(C)cc2)CC(C)(O)C(C(C)=O)C1c1ccco1` (stereo not drawn), the inhibition was 0%.

Turning to `CCOc1ccc(C(=O)Nc2ccc(N3CCN(C(C)=O)CC3)cc2)cc1[N+](=O)[O-]`, the inhibition was 0%.

With `CC12CN3CC(C)(CN(C1)C3c1ccc(Cl)cc1Cl)C2=O` (stereo not drawn), the inhibition was 0.5%.

With `COc1cc(C)nc(-n2nc(C)cc2OC)n1`, the inhibition is -1.5%.

Turning to `Cc1ccc(C(=O)NC(=S)NCCCN2CCOCC2)cc1`, the inhibition was -1.4%.

As for `Cc1ccccc1N1C(N)=NC(N)=NC1(C)C`, the inhibition was -0.8%.

As to `COC(=O)c1ccc(-c2ncc(-c3cccc4ccccc34)o2)cc1`, the inhibition is -1.3%.

In the case of `COc1cccc(=O)c2c(C)n(CC(=O)c3ccccc3)c(C)c12`, the inhibition is 0.1%.

Turning to `CCc1ccc(/C=C2\SC(=S)N(CCC(=O)N3CCN(C)CC3)C2=O)cc1`, the inhibition is 2.1%.

As to `Cc1cc(C(C)(C)C)c(O)c(C)c1CC1=NCCN1`, the inhibition was -1.1%.

`COc1ccc(-c2nc3c(=O)n(C)c(=O)[nH]c3n2CCc2ccccc2)cc1`: the inhibition was 0.2%.

Turning to `Cc1ccc2c(c1)C(O)(CC(=O)/C=C/C=C/c1ccccc1)C(=O)N2` (stereo not drawn), the inhibition is -0.9%.

Regarding `CCCCNc1cc(C(=O)O)cc(S(N)(=O)=O)c1Oc1ccccc1`, the inhibition was 1.7%.

As to `CC(C)(C)C(=O)N1CCCC1C(=O)O` (stereo not drawn), the inhibition is -1.2%.

For the compound `CSCC[C@H](NC(=O)OC(C)(C)C)C(=O)N1CCC(C(=O)N[C@@H](C)C(=O)O)CC1`, the inhibition is 0.4%.

Regarding `CCN(CC)CCNC(=O)c1ccc(NC(C)=O)cc1`, the inhibition is 1.2% and -1.2%.

On to `O=C(CCCC(=O)OCC1CCCO1)OCC1CCCO1` (stereo not drawn), for which the inhibition was -0.9%.

As for `N#CCC(N)=C(C#N)C#N`, the inhibition is -2%.

Regarding `CC(C)(C)c1csc(N/N=C/c2cccnc2)n1`, the inhibition was 0.5%.

Regarding `O=C(NCc1ccc2c(c1)OCO2)c1ccc2c(c1)OCCO2`, the inhibition was 0.7%.

`O[C@H]1COC2C1OC[C@@H]2O` (stereo partly drawn): the inhibition was -0.4%.

With `CN(C)[C@@H]1C(=O)C(C(N)=O)=C(O)[C@@]2(O)C(=O)C3=C(O)c4c(O)ccc(Cl)c4[C@@H](O)[C@H]3C[C@@H]12`, the inhibition is -0.3%.

Consider `CC1COc2c(N3CCN(C)CC3)c(F)cc3c(=O)c(C(=O)O)cn1c23` (stereo not drawn), for which the inhibition is -0.3%.

Turning to `NC(N)=NC(N)=Nc1ccc2ccccc2c1`, the inhibition was 1%.

In the case of `CC(C)(C)C(=O)NC(=S)NNC(=O)c1ccncc1`, the inhibition is 2.9%.

Take `COc1ccc(NC(=O)N2CCCCC2c2cccnc2)cc1` (stereo not drawn): the inhibition is 0.7%.

In the case of `Cc1ccc(C(=O)COC(=O)c2cccc(N3C(=O)c4c(C)nc5ccccc5c4C3=O)c2)cc1C`, the inhibition is -1.1%.

As for `CN(C)C(=O)CCCCCCCCC(=O)N(C)C`, the inhibition was -0.9%.

Turning to `COc1ccc(CCNc2ncnc3c2[nH]c2cc(OC)c(OC)cc23)cc1OC`, the inhibition was -0.5%.

Turning to `NCc1ccccc1COc1ccccc1`, the inhibition was 0.1%.

As to `CCOc1ccc(C(NC(C)=O)c2ccc(OC)c(OC)c2)cc1` (stereo not drawn), the inhibition is -0.9%.

On to `COC(=O)C1=CN(Cc2cccs2)C=C(C(=O)OC)C1c1cccc(Cl)c1`, for which the inhibition is -0.4%.

As for `CCNCCC(CCC(C)C)c1ccc2c(c1)OCO2` (stereo not drawn), the inhibition is -1.3%.

For `Cn1c(=O)[nH]c2nnc(-c3ccc(Cl)c(Cl)c3)nc2c1=O`, the inhibition is 0.4%.

The values above are taken from PubChem BioAssay.
